Assay [1] deals with Acetylcholinesterase (Homo sapiens) (UniProt P22303). Briefly: Acetylcholinesterase (AChE) small molecule antagonists: fluorescence cell-based qHTS assay (AID 1347398; calls by dose curve; further: nearly all actives have a fitted effect of over 50% in size; further: potency means the concentration at half of the fitted maximal effect). The note with it: Potency: AChE activity. Summed up:
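Cells (SH-SY5Y) attached overnight, were dosed with compound or DMSO vehicle for 30 min at 37 C, and then incubated 40 min at room temperature with acetylthiocholine and Thiolite Green; green fluorescence indexed AChE activity.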

Assay [2] shares this target. Briefly: Acetylcholinesterase (AChE) small molecule antagonists: enzyme-based qHTS assay with human liver microsomes (AID 1347399; calls by dose curve; further: nearly all actives have a fitted effect of over 60% in size; further: potency means the concentration at half of the fitted maximal effect). The note with it: Potency: qHTS inhibition. A digest of the protocol: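 Recombinant human AChE (50 mU/mL in the enzyme mix) and human liver microsomes (0.25 mg/mL final) were preincubated with compound and NADPH (0.25 mg/mL final) for 30 min at 37 C. Acetylthiocholine/DTNB was then added; thiocholine was read colorimetrically after 10 min at room temperature.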

Assay [3] deals with Cytochrome P450 2D6 (Homo sapiens) (UniProt P10635). Briefly: Cytochrome P450 Family 2 Subfamily D Member 6 (CYP2D6) small molecule antagonists: luciferase reporter qHTS assay (AID 1671196). Further: nearly all actives have a fitted effect of over 50% in size. Further: potency means the concentration at half of the fitted maximal effect. Summed up: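 Test chemicals meet CYP2D6 plus proluciferin substrate (10 min, RT); NADPH regenerating solution then drives turnover for 1 h. Detection reagent halts the reaction; luminescence measured after 20 min.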
Chain of Cytochrome P450 2D6 (Homo sapiens) (P10635 whole entry, looked up): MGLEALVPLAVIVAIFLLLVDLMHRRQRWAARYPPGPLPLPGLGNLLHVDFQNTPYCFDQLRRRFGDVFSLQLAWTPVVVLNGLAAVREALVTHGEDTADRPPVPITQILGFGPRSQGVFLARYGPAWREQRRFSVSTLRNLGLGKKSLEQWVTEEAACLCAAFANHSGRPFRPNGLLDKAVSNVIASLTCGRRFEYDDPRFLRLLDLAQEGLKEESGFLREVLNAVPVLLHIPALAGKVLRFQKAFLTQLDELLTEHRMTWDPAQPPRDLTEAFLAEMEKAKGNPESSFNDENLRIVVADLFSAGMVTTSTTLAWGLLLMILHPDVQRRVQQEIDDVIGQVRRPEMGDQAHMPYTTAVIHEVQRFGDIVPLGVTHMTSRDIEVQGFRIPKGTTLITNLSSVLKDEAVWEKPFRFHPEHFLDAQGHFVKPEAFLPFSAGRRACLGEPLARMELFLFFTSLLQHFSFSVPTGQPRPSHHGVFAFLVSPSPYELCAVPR

Assay [4] deals with Cytochrome P450 2C19 (Homo sapiens) (UniProt P33261). Briefly: Cytochrome P450 Family 2 Subfamily C Member 19 (CYP2C19) small molecule antagonists: luciferase reporter qHTS assay (AID 1671197). Further: nearly all actives have a fitted effect of over 65% in size. Further: potency means the concentration at half of the fitted maximal effect. Summed up: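 P450-Glo CYP2C19 system: enzyme-substrate mix with compound 10 min at room temperature, then NADPH regeneration solution, 1 h at 37C. Proluciferin-to-luciferin conversion detected by luminescence after 20 min with detection reagent; ketoconazole as positive control.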
Chain of Cytochrome P450 2C19 (Homo sapiens) (P33261 whole entry, looked up): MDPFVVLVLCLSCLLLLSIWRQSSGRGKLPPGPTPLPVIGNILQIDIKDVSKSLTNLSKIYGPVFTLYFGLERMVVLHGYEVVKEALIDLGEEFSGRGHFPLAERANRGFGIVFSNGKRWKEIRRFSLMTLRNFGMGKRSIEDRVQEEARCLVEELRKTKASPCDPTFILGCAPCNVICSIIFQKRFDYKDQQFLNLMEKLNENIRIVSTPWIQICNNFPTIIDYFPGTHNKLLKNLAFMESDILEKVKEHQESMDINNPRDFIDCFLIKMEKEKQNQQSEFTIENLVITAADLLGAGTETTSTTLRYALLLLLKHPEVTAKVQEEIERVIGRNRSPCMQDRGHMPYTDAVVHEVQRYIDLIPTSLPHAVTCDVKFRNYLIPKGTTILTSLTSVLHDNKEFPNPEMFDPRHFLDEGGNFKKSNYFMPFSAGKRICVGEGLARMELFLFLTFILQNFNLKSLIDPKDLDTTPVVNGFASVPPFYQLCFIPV

Assay [5] deals with Cytochrome P450 2C9 (Homo sapiens) (UniProt P11712). Briefly: Cytochrome P450 Family 2 Subfamily C Member 9 (CYP2C9) small molecule antagonists: luciferase reporter qHTS assay (AID 1671198). Further: nearly all actives have a fitted effect of over 50% in size. Further: potency means the concentration at half of the fitted maximal effect. A digest of the protocol:
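P450-Glo proluciferin substrate with CYP2C9 enzyme; 10 min RT preincubation, then NADPH regeneration 1 h at 37C; luciferin detection reagent 20 min RT, luminescence in relative luminescence units.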

Assay [6] deals with Cytochrome P450 1A2 (Homo sapiens) (UniProt P05177). Briefly: Cytochrome P450 Family 1 Subfamily A Member 2 (CYP1A2) small molecule antagonists: luciferase reporter qHTS assay (AID 1671199). Further: nearly all actives have a fitted effect of over 50% in size. Further: potency means the concentration at half of the fitted maximal effect. A digest of the protocol: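 Steps: enzyme-substrate mix dispensed; test compounds and furafylline control pinned in; 10 min room temperature; NADPH regeneration solution added, 1 h; reaction stopped with luciferin detection reagent; luminescence read after 20 min.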
Chain of Cytochrome P450 1A2 (Homo sapiens) (P05177 whole entry, looked up): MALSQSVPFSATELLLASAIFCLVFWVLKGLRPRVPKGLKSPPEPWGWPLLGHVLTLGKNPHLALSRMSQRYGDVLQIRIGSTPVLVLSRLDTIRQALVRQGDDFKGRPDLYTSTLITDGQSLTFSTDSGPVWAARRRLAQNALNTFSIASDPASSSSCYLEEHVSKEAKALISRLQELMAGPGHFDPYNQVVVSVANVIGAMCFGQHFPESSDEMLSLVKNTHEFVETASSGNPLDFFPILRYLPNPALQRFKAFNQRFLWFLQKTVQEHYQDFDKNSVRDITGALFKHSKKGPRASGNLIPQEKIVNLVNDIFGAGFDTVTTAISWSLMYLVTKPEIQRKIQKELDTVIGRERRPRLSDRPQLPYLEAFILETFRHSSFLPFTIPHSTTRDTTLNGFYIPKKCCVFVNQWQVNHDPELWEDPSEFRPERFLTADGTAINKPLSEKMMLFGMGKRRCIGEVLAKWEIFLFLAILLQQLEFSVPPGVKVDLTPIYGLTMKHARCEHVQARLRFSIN

Assay [7] addresses Voltage-gated inwardly rectifying potassium channel KCNH2 (Homo sapiens) (UniProt Q12809). Briefly: Human Ether-a-go-go-Related Gene (hERG) channel small molecule antagonists: fluorescence cell-based qHTS assay (AID 1671200). Summed up:
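First, 1000 cells per well are seeded and cultured overnight at 37 C. Next, FluxOR II dye is loaded for 1 h at room temperature, protected from light. After 10 more minutes, stimulus is added and fluorescence is read.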

The target of assay [8] is Cytochrome P450 3A4 (Homo sapiens) (UniProt P08684). Briefly: Cytochrome P450 Family 3 Subfamily A Member 4 (CYP3A4) small molecule antagonists: luciferase reporter qHTS assay (AID 1671201). Further: nearly all actives have a fitted effect of over 50% in size. Further: potency means the concentration at half of the fitted maximal effect. Summed up: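 Enzyme and proluciferin substrate are mixed with test chemicals for 10 min, then NADPH regeneration system drives turnover for 1 h at room temperature. A detection reagent halts the reaction; luminescence after 20 min gives relative activity.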
Chain of Cytochrome P450 3A4 (Homo sapiens) (P08684 whole entry, looked up): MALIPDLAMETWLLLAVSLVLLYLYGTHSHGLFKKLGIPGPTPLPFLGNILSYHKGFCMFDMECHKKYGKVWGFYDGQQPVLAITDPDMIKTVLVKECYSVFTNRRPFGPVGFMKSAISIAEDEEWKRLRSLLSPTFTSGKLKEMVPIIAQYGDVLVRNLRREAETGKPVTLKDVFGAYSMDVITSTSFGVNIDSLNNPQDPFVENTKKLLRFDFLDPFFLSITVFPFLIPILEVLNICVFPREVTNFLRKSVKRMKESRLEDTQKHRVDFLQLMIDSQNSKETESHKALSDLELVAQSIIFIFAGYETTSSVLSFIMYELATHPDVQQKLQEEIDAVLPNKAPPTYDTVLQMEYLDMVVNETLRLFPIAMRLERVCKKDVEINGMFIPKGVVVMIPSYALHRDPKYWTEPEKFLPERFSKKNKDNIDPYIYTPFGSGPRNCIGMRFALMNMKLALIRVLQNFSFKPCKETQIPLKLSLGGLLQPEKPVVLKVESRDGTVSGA

Where “and” joins values, the source holds several entries; their conditions need not be identical. Identical values can stand only once. Results filed as inconclusive are left out. The source holds several records for some structures; these can differ, active in one and inactive in another. Calls of active or inactive are those of the source. Unless noted, the call rests on the fitted dose curve; in most records, active means well fitted curve in the direction sought with a large enough effect in the repeat runs; inconclusive means weak or mixed curves; inactive means no such curve, though single readings can be large; an effect the other way counts as inactive or inconclusive.

Chain of Cytochrome P450 2C9 (Homo sapiens) (P11712 whole entry, looked up): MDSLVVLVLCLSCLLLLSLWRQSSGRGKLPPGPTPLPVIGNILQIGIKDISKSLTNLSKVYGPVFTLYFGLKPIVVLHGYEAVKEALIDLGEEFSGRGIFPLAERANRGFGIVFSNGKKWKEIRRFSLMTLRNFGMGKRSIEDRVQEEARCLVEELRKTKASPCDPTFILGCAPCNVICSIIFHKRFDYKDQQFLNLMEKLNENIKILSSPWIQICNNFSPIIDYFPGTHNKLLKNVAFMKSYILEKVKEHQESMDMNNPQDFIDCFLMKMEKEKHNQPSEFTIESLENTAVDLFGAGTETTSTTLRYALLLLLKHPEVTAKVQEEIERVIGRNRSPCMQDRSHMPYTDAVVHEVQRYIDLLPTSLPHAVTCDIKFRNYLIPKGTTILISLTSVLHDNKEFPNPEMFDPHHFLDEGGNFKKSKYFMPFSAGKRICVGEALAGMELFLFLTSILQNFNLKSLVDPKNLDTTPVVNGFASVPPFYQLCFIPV
Chain of Voltage-gated inwardly rectifying potassium channel KCNH2 (Homo sapiens) (Q12809 whole entry, looked up): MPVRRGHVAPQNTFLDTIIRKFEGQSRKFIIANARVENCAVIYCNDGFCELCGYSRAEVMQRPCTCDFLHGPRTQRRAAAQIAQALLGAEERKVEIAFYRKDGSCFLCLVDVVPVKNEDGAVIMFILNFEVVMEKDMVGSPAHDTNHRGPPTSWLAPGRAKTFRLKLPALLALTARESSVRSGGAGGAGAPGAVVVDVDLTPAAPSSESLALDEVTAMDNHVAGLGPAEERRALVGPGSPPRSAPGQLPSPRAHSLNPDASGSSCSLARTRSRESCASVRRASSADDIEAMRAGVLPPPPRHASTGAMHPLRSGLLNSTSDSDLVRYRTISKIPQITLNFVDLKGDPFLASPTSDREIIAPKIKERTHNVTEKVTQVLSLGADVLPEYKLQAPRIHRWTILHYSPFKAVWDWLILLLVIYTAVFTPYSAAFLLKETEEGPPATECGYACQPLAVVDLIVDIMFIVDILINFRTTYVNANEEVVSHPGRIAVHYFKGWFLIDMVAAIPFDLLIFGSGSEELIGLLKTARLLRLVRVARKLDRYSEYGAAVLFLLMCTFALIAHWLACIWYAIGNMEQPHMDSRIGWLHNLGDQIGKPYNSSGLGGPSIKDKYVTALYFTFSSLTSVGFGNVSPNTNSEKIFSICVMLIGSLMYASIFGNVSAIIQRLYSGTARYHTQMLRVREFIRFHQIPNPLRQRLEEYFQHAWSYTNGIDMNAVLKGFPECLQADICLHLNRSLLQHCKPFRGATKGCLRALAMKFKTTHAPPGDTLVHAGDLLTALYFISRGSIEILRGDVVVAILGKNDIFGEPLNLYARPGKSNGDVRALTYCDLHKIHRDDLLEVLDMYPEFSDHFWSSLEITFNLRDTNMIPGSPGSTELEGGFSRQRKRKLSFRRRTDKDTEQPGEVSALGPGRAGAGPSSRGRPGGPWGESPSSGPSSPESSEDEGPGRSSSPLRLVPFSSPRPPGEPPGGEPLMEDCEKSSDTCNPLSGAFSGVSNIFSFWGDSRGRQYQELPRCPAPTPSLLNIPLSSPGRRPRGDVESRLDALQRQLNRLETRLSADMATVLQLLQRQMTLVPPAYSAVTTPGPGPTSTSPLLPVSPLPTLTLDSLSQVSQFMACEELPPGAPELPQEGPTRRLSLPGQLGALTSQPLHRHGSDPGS
Chain of Acetylcholinesterase (Homo sapiens) (P22303 whole entry, looked up): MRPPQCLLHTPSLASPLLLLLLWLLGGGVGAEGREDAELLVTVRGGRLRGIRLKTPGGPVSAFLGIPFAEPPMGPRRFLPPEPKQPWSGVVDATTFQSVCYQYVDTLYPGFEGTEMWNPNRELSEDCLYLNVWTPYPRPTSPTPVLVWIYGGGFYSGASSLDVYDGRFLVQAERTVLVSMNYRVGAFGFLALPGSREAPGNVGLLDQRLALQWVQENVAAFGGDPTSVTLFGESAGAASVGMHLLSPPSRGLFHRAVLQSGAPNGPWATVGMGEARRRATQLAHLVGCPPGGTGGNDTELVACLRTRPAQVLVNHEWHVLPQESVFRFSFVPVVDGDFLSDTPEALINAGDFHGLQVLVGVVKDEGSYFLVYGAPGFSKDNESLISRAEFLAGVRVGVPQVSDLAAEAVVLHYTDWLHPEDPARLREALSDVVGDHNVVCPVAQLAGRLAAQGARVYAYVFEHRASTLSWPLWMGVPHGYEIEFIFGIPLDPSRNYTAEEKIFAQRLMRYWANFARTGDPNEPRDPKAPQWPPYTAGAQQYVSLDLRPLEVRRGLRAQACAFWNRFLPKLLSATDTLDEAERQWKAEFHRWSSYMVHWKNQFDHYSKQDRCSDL

For `CC(=O)/C=C/c1ccccc1`, the Potency entry in assay [1], in assay [2], in assay [5], in assay [7] and in assay [8] was “inactive” throughout. Besides, the Potency entry in assay [3] is “inactive and 35.6 µM (active)”; in assay [4], 78.2 µM (active); in assay [6] it was 31.7 µM (active) and 39.9 µM (active).
Regarding `[N-]=[N+]=CC(=O)OC[C@H](N)C(=O)O`, the Potency result in assay [1], in assay [2], in assay [4], in assay [5], in assay [6] and in assay [8] was “inactive” each time. Further, the Potency result in assay [3] is “inactive and 30.9 µM (active)”.
As for `Nc1cccc(Cl)c1`, the Potency result in assay [1], in assay [2], in assay [3] and in assay [8] was “inactive” in each case. Moreover, the Potency in assay [4] was 40.4 µM (active) and inactive; in assay [5], 71.8 µM (active) and inactive; in assay [6], 40.4 µM (active) and inactive.
Regarding `CN(C)C(=O)Nc1cccc(C(F)(F)F)c1`, the Potency result in assay [1], in assay [2], in assay [3], in assay [4], in assay [5] and in assay [8] was “inactive” in each case. Besides, the Potency in assay [6] was 2.88 µM (active) and 3.99 µM (active).
`COS(=O)(=O)OC`: the Potency entry in assay [1], in assay [2], in assay [3], in assay [4], in assay [5] and in assay [6] was “inactive” in each case. Besides, the Potency result in assay [8] is “inactive”.
In the case of `Cc1ccc(N=C=O)cc1N=C=O`, the Potency result in assay [1] and in assay [2] was “inactive” throughout. Moreover, the Potency in assay [3] was 40.9 µM (active) and 11.2 µM (active) and inactive; in assay [4], 36.5 µM (active) and 10 µM (active) and inactive; in assay [5], 36.5 µM (active) and 25.1 µM (active) and 79.6 µM (active); in assay [6], 36.5 µM (active) and 35.5 µM (active); in assay [8], 5.78 µM (active) and 2.82 µM (active) and inactive.
For the compound `CN(C)C(=O)Cl`, the Potency entry in assay [1], in assay [2], in assay [3], in assay [4], in assay [5] and in assay [6] was “inactive” each time. In assay [8], the Potency entry was “inactive”.
For `O=C(O)c1cc(Oc2ccc(C(F)(F)F)cc2Cl)ccc1[N+](=O)[O-]`, the Potency entry in assay [1], in assay [2], in assay [3], in assay [6] and in assay [8] was “inactive” throughout. Also, the Potency result is “inactive and 71 µM (active)” in assay [4]; 21.9 µM (active) and 35.6 µM (active) and 31.9 µM (active) in assay [5].
For `CNC(=O)O/N=C(\SC)C(=O)N(C)C`, the Potency in assay [1] was 489 nM (active) and 632 nM (active); in assay [2], 12.3 µM (active) and 20 µM (active); in assay [3], 30.9 µM (active) and 28.2 µM (active); in assay [4], 34.6 µM (active) and 28.2 µM (active). The Potency entry in assay [5], in assay [6] and in assay [8] was “inactive” in each case.
With `CN(C)NC(=O)CCC(=O)O`, the Potency entry in assay [1], in assay [2], in assay [3], in assay [4], in assay [5] and in assay [6] was “inactive” each time. Further, the Potency entry in assay [8] was “inactive”.
With `C[C@H]1C(=O)O[C@@H]2CCN3CC=C(COC(=O)[C@](C)(O)[C@]1(C)O)[C@H]23`, the Potency entry in assay [1], in assay [2], in assay [4], in assay [5], in assay [6] and in assay [8] was “inactive” throughout. Further, in assay [3], the Potency result is “inactive and 30.9 µM (active)”.
Take `Cc1cccc(N)c1`: the Potency entry in assay [1] and in assay [2] was “inactive” each time. Moreover, the Potency was 31.8 µM (active) and inactive in assay [3]; 7.99 µM (active) and 45.1 µM (active) and 39.9 µM (active) in assay [4]; 8.96 µM (active) and 35.6 µM (active) in assay [5]; 31.8 µM (active) and inactive and 31.7 µM (active) in assay [6]; 3.18 µM (active) and inactive in assay [8].
Consider `CCOC(=O)CC(SP(=O)(OC)OC)C(=O)OCC` (configuration not stated), for which the Potency is 954 nM (active) and 1.42 µM (active) in assay [1]; 60.2 µM (active) and 56.4 µM (active) in assay [2]; 53.6 µM (active) in assay [4]; 67.5 µM (active) and 71 µM (active) in assay [5]; 75.8 µM (active) and 71 µM (active) in assay [6]. For the same compound, the Potency entry in assay [3] and in assay [8] was “inactive” throughout.
For `O=C(O)Cc1ccccc1`, the Potency entry in assay [1], in assay [2], in assay [4], in assay [5], in assay [7] and in assay [8] was “inactive” throughout. Besides, the Potency in assay [3] is 40 µM (active) and 12.3 µM (active); in assay [6], 63.4 µM (active) and inactive.
In the case of `c1ccc2c(c1)CCCC2`, the Potency entry in assay [1], in assay [2], in assay [4], in assay [5], in assay [6] and in assay [8] was “inactive” throughout. Besides, the Potency in assay [3] is 7.25 µM (active) and inactive.
With `CCCOC(=O)c1ccccc1C(=O)OCCC`, the Potency entry in assay [1], in assay [2], in assay [3] and in assay [8] was “inactive” throughout. In addition, the Potency is 8.09 µM (active) and 8.94 µM (active) in assay [4]; 32.2 µM (active) and 35.6 µM (active) in assay [5]; 2.03 µM (active) and 3.17 µM (active) in assay [6].
Regarding `Nc1nc(N)nc(NC2CC2)n1`, the Potency result in assay [1], in assay [2], in assay [3], in assay [4], in assay [5] and in assay [6] was “inactive” in each case. For the same compound, the Potency result in assay [7] and in assay [8] was “inactive” each time.
As to `O=C(O)C(Br)Br`, the Potency result in assay [1], in assay [2], in assay [3], in assay [4], in assay [5] and in assay [6] was “inactive” in each case. For the same compound, the Potency entry in assay [8] is “inactive”.
As to `CN(C)CCC#N`, the Potency entry in assay [1], in assay [2], in assay [3], in assay [4], in assay [5] and in assay [6] was “inactive” in each case. For the same compound, the Potency result in assay [8] was “inactive”.
As for `C/C=C/c1ccc2c(c1)OCO2`, the Potency result in assay [1], in assay [2], in assay [3], in assay [5] and in assay [8] was “inactive” each time. The Potency result in assay [4] is “inactive and 79.6 µM (active)”; in assay [6], 39.9 µM (active).
As to `Cc1cc(Cl)ccc1OC(C)C(=O)O` (configuration not stated), the Potency result in assay [1], in assay [2], in assay [3], in assay [6] and in assay [8] was “inactive” throughout. For the same compound, the Potency in assay [4] is 78.3 µM (active) and inactive; in assay [5] it was 44.1 µM (active) and inactive.
On to `CCNc1nc(Cl)nc(NC(C)C)n1`, for which the Potency entry in assay [1], in assay [2], in assay [3], in assay [4], in assay [5] and in assay [8] was “inactive” throughout. In addition, the Potency in assay [6] is 24.9 µM (active) and 22.4 µM (active).
Consider `CN(C)C(=O)C(c1ccccc1)c1ccccc1`, for which the Potency result in assay [1], in assay [2], in assay [3], in assay [6] and in assay [8] was “inactive” each time. Further, the Potency in assay [4] is 70.9 µM (active); in assay [5] it was 62.3 µM (active).
`C=CC#N`: the Potency result in assay [1], in assay [2], in assay [3], in assay [4], in assay [5] and in assay [6] was “inactive” throughout. In assay [8], the Potency result is “inactive”.
On to `O=C/C=C/c1ccccc1`, for which the Potency entry in assay [1] was “inactive and 36 µM (active)”; in assay [4], “inactive and 79.6 µM (active)”; in assay [6] it was “inactive and 39.9 µM (active)”. The Potency entry in assay [2], in assay [3], in assay [5] and in assay [8] was “inactive” throughout.
`C[C@]12CC[C@H](O)CC1=CC[C@@H]1[C@@H]2CC[C@]2(C)C(=O)CC[C@@H]12`: the Potency result in assay [1], in assay [2], in assay [3], in assay [6] and in assay [8] was “inactive” each time. In addition, the Potency is 79.7 µM (active) and 71 µM (active) and inactive in assay [4]; 44.8 µM (active) and 31.7 µM (active) and 19.5 µM (active) in assay [5].
Take `COC(=O)Nc1cccc(OC(=O)Nc2cccc(C)c2)c1`: the Potency result in assay [1], in assay [2], in assay [3], in assay [5], in assay [7] and in assay [8] was “inactive” each time. In addition, the Potency in assay [4] was 35.6 µM (active); in assay [6] it was 7.1 µM (active) and 17.8 µM (active).
With `OC[C@@H](O)[C@H]1O[C@@H]2O[C@H](C(Cl)(Cl)Cl)O[C@@H]2[C@H]1O`, the Potency entry in assay [1], in assay [2], in assay [3], in assay [5], in assay [6] and in assay [8] was “inactive” in each case. For the same compound, in assay [4], the Potency is 35.5 µM (active) and inactive.
`C=CC(=O)OCCCCCC(C)C`: the Potency result in assay [1], in assay [2], in assay [3], in assay [4], in assay [5] and in assay [6] was “inactive” each time. The Potency entry in assay [8] is “inactive”.
For `CCSC(=O)N1CCCCCC1`, the Potency result in assay [1], in assay [2], in assay [6] and in assay [7] was “inactive” each time. Besides, the Potency was 30.8 µM (active) and inactive in assay [3]; 34.6 µM (active) in assay [4]; 38.8 µM (active) and inactive in assay [5]; 30.8 µM (active) and inactive in assay [8].
With `C=C(C)C(=O)OCC(CC)CCCC` (configuration not stated), the Potency entry in assay [1], in assay [2], in assay [3], in assay [5], in assay [6] and in assay [8] was “inactive” throughout. The Potency in assay [4] was 40.7 µM (active) and inactive.

The values are drawn from PubChem BioAssay (Tox21).
